# Assay outcomes as filed in PubChem.
# Anthrax LF inh2: anthrax lethal factor protease inhibition | P15917 | multiplex microsphere protease cleavage assay, LF | inhibition, % at 10 µM | 360,000 compounds, 0.12% hits | AID 588501; also: plate controls were buffer without enzyme for full effect and enzyme alone for no effect
# Target sequence (P15917 whole entry, looked up): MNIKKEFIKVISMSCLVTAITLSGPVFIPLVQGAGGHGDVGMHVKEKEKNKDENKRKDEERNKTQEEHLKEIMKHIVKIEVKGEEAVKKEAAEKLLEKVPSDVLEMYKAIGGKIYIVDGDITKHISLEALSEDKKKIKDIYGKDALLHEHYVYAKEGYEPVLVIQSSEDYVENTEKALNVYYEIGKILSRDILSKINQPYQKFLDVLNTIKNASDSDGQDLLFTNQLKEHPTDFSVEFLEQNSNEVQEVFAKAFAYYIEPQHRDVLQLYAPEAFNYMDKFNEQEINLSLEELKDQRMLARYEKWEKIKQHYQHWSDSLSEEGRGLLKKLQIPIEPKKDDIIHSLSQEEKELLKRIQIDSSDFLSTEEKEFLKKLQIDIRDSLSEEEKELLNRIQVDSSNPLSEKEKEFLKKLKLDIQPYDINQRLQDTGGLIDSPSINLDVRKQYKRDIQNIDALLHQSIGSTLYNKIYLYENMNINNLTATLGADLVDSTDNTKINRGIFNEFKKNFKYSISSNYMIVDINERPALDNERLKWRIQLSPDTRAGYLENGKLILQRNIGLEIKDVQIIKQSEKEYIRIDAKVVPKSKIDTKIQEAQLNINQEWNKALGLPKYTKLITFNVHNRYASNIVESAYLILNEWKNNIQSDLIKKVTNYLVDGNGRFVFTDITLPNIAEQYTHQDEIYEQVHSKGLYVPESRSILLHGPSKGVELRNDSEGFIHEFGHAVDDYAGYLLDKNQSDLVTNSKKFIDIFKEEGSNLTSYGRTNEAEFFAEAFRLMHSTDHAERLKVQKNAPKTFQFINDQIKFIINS
# BoNT F protease: BoNT F light chain protease inhibition. inhibition, % at 10 µM. 360,000 compounds, 0.22% hits. AID 588497. Multiplex microsphere protease cleavage assay, flow cytometry; in the data active = inhibition above about 35%, passing the limit was not always enough; inconclusive = no clear call, values can overlap the other calls; also: plate controls were buffer without enzyme for full effect and enzyme alone for no effect
# BoNT A protease: blocks Botulinum neurotoxin A light chain protease; multiplex microsphere protease substrate cleavage, flow cytometry; inhibition, % at 10 µM; 360,000 compounds, 0.17% hits; AID 588499; also: plate controls were buffer without enzyme for full effect and enzyme alone for no effect
# Autofluor counter: counter-screen for toxin protease inhibitors: compound fluorescence. fluorescence intensity (test concentration not listed). compound autofluorescence counterscreen, microsphere flow cytometry; hits give high values. 360,000 compounds, 3.1% hits. AID 624483; in the data active = fluorescence intensity above about 16000; inconclusive = no clear call, values can overlap the other calls
# An asterisk follows results filed as active; u = inconclusive. Sampled rows, rich in hits. Any-hit rate of the full collection: about 3.5%. Rule as the data show it, unless noted: active = inhibition above about 30%; inconclusive = no clear call, values can overlap the other calls; inactive = below that.
SMILES,Anthrax LF inh2,BoNT F protease,BoNT A protease,Autofluor counter
O=C(CSc1nnnn1-c1ccccc1)N1CCc2ccccc2C1,-2,0,-1,22363*
CCOC(=O)N1CCC(NC(=O)C2CCCN(c3nc4ccccc4o3)C2)CC1 (centres undefined),2,-5,-3,25111*
CCN1/C(=C/c2ccc3cccc(C)c3[n+]2CC)Sc2ccccc21,18,-18,79*,8752
Cc1ccc(C(=O)N(C)Cc2nc3ccccc3c(=O)[nH]2)cc1NC(=O)c1ccco1,1,3,0,3017
CN(C)C(Cc1ccccc1)C(=O)c1ccc(-c2ccccc2)cc1 (centres undefined),-2,-6,u,16369*
Cc1ccc(-n2nc3c(c2NC(=O)c2c(-c4ccccc4Cl)noc2C)CS(=O)(=O)C3)c(C)c1,-2,-3,u,23658*
CCOc1cc(C2C(C#N)=C(N)OC(C)=C2C(C)=O)c(Br)c(Br)c1OC(C)C (centres undefined),0,4,3,21864*
Cc1nn(Cc2ccc(Cl)cc2)c(C)c1NC(=O)/C=C/c1cnn(C)c1,0,-4,0,2490
COc1cccc(-c2cnc(C(O)c3c(C)cc(C)cc3C)[nH]2)c1 (centres undefined),2,-1,0,2994
Cc1ccc(S(=O)(=O)Nc2ccc3ccccc3c2)cc1,-1,-6,0,3935
C[C@@H]1CN([C@@H](C)CO)C(=O)CCCn2nncc2CO[C@H]1CN(C)Cc1cccc(C(F)(F)F)c1,-1,-2,0,4291
CC1=C(C(=O)N2CCOCC2)CC(CC(=O)NCCN2CCOCC2)C(=O)N1Cc1ccccc1 (centres undefined),-2,-4,0,2937
CCSc1nnc(NC(=O)C2(C)Cc3ccccc3C(=O)O2)s1 (centres undefined),-12,6,5,17590*
CCOC(=O)c1c(NC(=O)COC(=O)c2cnc(C)cn2)sc(C(=O)N(C)C)c1C,-11,-106,-80,16695*
O=C(O)CCN1C(=O)/C(=C\c2ccncc2)SC1=S,4,-2,-1,4216
Cc1ccc(CSc2nnc(-c3ccccn3)n2Cc2cccs2)cc1,-1,-9,0,3569
CCOC(=O)C1CCN(Cc2ccc(Cl)c(Cl)c2)CC1,2,1,1,10083
O=C(NC1CCOC1=O)c1ccccc1 (centres undefined),1,3,0,3733
COC(=O)c1cc(OC)c(OC)cc1NC(=O)Cn1nnc(-c2ccccc2Cl)n1,-2,-5,-2,24177*
NC1=NC2(CCCCC2)N(c2cccc(Cl)c2)C(N)=N1,-1,-3,-1,16971*
COc1ccc(CCNC(=O)Cn2c(=O)n(CCCC(=O)NCc3ccco3)c(=O)c3sccc32)cc1OC,-3,-2,-1,5088
CC(C)(C)c1ccc(SC2=C[C@@]3(O)CC[C@@H](O)[C@@](Sc4ccc(C(C)(C)C)cc4)(C2=O)[C@H]3O)cc1,0,-2,0,6243
CC1(C(=O)NS(=O)(=O)c2ccc(C#N)cc2)CCN1C(=O)C1CCCCC1 (centres undefined),0,1,0,3573
C=CCn1c(SC(C)C(=O)NCc2ccc3c(c2)OCO3)nc2scc(-c3ccccc3)c2c1=O (centres undefined),1,1,1,16316*
Cc1ccc(NC(=O)CSc2nc3cc(C(=O)NCC4CCCO4)ccc3c(=O)n2CC2CCCO2)cc1 (centres undefined),-8,-1,0,3711
SMILES,Anthrax LF inh2,BoNT F protease,BoNT A protease,Autofluor counter
CCOC(=O)N1CCN(S(=O)(=O)c2c(C)cc(C)cc2C)CC1,1,-14,-1,4601
COc1ccc(/C=C/C(=O)c2ccc(Cl)cc2)c(OC)c1,0,1,4,18548*
COc1ccc(CCn2c(=N)c(C(=O)NCc3ccco3)cc3c(=O)n4ccccc4nc32)cc1,4,2,2,22951*
CCc1nc2c(OCC3CCCCC3)cccn2c1N(C)C(=O)c1ccccc1F,-5,-12,0,3974
COc1ccc(NC(=O)c2c(C(F)(F)F)nn(C)c2SCc2ccccc2)cc1,-2,-3,-1,16890*
COc1ccc(C(=O)N(Cc2ccccc2)Cc2cc3cc4c(cc3[nH]c2=O)OCCO4)cc1,1,-5,-6,22249*
C[C@@H]1CCCCO[C@@H](CN(C)C(=O)CCC(F)(F)F)[C@@H](C)CN([C@H](C)CO)C(=O)c2cc(N(C)C)ccc2O1,-1,-2,0,3575
CCOC(=O)c1ccc(NC(=O)C2CCCO2)cc1 (centres undefined),1,-9,-1,4299
O=C(CSc1nc2sccc2c(=O)[nH]1)N1CCN(c2ccccc2)CC1,-3,-4,1,5337
CCOC(=O)[C@]12CCCC=C1N(Cc1ccc3c(c1)OCO3)C(=O)[C@H](CC(=O)N1CCC(c3ccccc3)CC1)C2,4,-2,1,5962
Cc1nnc(NC(=O)Cc2ccc(OCc3c(C)noc3C)cc2)s1,0,-5,-2,17361*
COc1ccccc1N(CC(=O)Nc1ccc(S(=O)(=O)N2CCCCC2)cc1)S(C)(=O)=O,-2,-4,u,22900*
CC1(C(=O)NS(=O)(=O)C2CC2)CCN(C(=O)COc2ccc(Cl)cc2Cl)C1 (centres undefined),-5,-4,0,2846
C=CCN1C(=O)C2(/C(=C(\O)c3ccc4c(c3)OCCO4)C(=O)C(=O)N2CCCOC)c2ccccc21 (centres undefined),0,-2,0,23166*
Cc1ccc2c(c1)N(CCC(=O)NCC1COc3ccccc3O1)C(=O)CO2 (centres undefined),-6,3,1,21396*
O=c1cc[nH]c2cccc(Cc3ccccc3)c12,-4,-2,-2,24296*
COc1ccc(Nc2nnc(SCc3cc([N+](=O)[O-])cc4c3OCOC4)s2)cc1,-1,-3,-1,23675*
O=Cc1ccc(N2N=C(c3ccccc3)CC2c2ccccc2)cc1 (centres undefined),2,53*,42*,4507
COc1ccc(C(=O)Nn2c(CC(C)C)nc3cc(OC)c(OC)cc3c2=O)c(OC)c1,3,u,-2,4221
O=c1nc(-c2ccccc2Cl)c2cc(F)ccc2[nH]1,16,51*,-1,4135
C=CCn1c(-c2cccn(Cc3ccc(Cl)cc3)c2=O)n[nH]c1=S,-2,-2,0,16100
C[C@@H]1CN([C@@H](C)CO)C(=O)c2cc(Br)cnc2O[C@H]1CN(C)C(=O)c1ccccc1F,0,2,0,3962
CCOC(=O)c1cc(-c2ccc(OC)cc2F)nc2c1c(C)nn2CCC#N,-4,-5,u,25362*
CN=C1S/C(=C\c2cc(C)n(-c3ccccc3F)c2C)C(=O)N1C,-2,7,4,20537*
CC1(C(=O)O)CCC(C(=O)Nc2ccc3ccccc3c2)C1(C)C (centres undefined),2,0,1,22940*
SMILES,Anthrax LF inh2,BoNT F protease,BoNT A protease,Autofluor counter
CCn1nccc1NC(=O)c1csc([C@@H]2O[C@H](CO)[C@H](O)[C@H](O)[C@H]2O)n1,-6,6,0,3003
O=C(CSc1nnc(Cc2cccs2)n1C1CC1)NC1CCS(=O)(=O)C1 (centres undefined),-1,-3,-1,5486
Cc1cc(C)n(-c2nnc(C)n2/N=C/c2ccccc2F)n1,-1,2,0,22946*
CCOc1ccccc1NC(=O)CSc1nnc(-c2ccccn2)n1Cc1ccco1,-7,-12,0,5745
O=C(CSc1n[nH]c(-c2cccs2)n1)NCc1ccc2c(c1)OCO2,-5,0,1,22840*
CN(Cc1ccc(Cl)cc1Cl)C(=O)Cc1ccc(S(=O)(=O)N2CCOCC2)s1,-2,-1,0,2862
COc1ccc(CNC(=O)Cc2c[nH]c3ccccc23)cc1OC,7,-6,-3,4107
CC(=O)NCCn1c(SCc2cc(=O)n3cc(Cl)ccc3n2)nc2ccccc2c1=O,0,4,u,21005*
Cc1cc(C)c(C(=O)/C=C/c2ccc(C(C)C)cc2)c(=O)[nH]1,-1,5,5,17863*
